# Source: PubChem BioAssay AID602429 (Sanford-Burnham Center for Chemical Genomics, 2012)
# Among all 360,000 compounds or so, about 1,200 (0.33%) were called active. Cut-off read from the data, not from the text of the source: active = inhibition above about 37%; inactive = the rest. Many of the other results were omitted from the sample, so actives are more common in it than they were.
# Biological target: Small ubiquitin-related modifier 1 (Homo sapiens) (UniProt P63165)
# Test: modulators of SUMO1 protein-protein interactions, primary screen, biochemical, uHTS (AID 602429)
# Details: SUMO1 binding to a labelled peptide, TR-FRET, 1 h; at 20 µM; hits give high values
# Chain of Small ubiquitin-related modifier 1 (Homo sapiens) (P63165 whole entry, looked up): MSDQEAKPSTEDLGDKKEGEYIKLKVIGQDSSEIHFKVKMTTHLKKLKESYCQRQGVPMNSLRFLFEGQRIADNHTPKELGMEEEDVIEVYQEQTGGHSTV
row,Compound,inhibition
1,Cc1c(CCC(=O)O)c(=O)oc2c(C)c(OCc3ccccc3Cl)ccc12,56.6% (active)
2,C=CC1=C(C(=O)O)N2C(=O)[C@@H](NC(=O)/C(=N\OCC(=O)O)c3csc(N)n3)[C@H]2SC1,56.1% (active)
3,COc1ccc(NC(=O)CN(C)C(=O)c2cc(C)oc2C)cc1,-3.07% (inactive)
4,CCCNC(=O)c1cc(C2CCCN(C(=O)c3ccc4c(c3)CCO4)C2)on1 (stereo unspecified),-2.48% (inactive)
5,CCCCn1c(SCc2ncc(-c3ccccc3)o2)nc2cc(S(N)(=O)=O)ccc21,0.0839% (inactive)
6,COc1cccc(NC(=O)C(Sc2nc3ccccc3c(=O)n2CC(C)C)c2ccccc2)c1 (stereo unspecified),1.55% (inactive)
7,Cc1ccc(CCN2CC(C(=O)O)CC2=O)cc1 (stereo unspecified),0.0169% (inactive)
8,CC(=O)N1c2ccc(S(=O)(=O)N3CCCC(C(=O)Nc4cccc(F)c4)C3)cc2CC1C (stereo unspecified),1.06% (inactive)
9,CCOc1ccc(NC(=O)c2ccc(NC(=O)C3CCCO3)cc2)cc1 (stereo unspecified),1.59% (inactive)
10,CN(C(=O)COC(=O)c1cc(-c2ccco2)nc2ccccc12)C1CCS(=O)(=O)C1 (stereo unspecified),105% (active)
11,CC(=O)Nc1cc(-c2ccc(N3CCN(C)CC3)cc2)cn2c(-c3ccc(F)cc3)cnc12,-43.3% (inactive)
12,Cc1ccc(NC(=O)Cn2cccc2C2=NC(c3ccccc3)CO2)c(C)c1 (stereo unspecified),-4.14% (inactive)
13,O=C(CNC(=O)[C@@H]1Cc2ccccc2CN1)NC1CCCCC1,3.02% (inactive)
14,O=C(NNC(=S)NC(=O)c1cn(-c2ccccc2)nc1-c1ccccc1)c1ccncc1,7.64% (inactive)
15,C=C1c2c(Cl)ccc(O)c2C(O)=C2C(=O)[C@]3(O)C(O)=C(C(N)=O)C(=O)[C@@H](N(C)C)[C@@H]3[C@@H](O)C12 (stereo partly specified),62.7% (active)
16,CCC(=O)c1ccc(OCC(O)CN2CCN(c3cccc(C(F)(F)F)c3)CC2)cc1 (stereo unspecified),-0.535% (inactive)
17,COc1ccc(Cc2cc(-c3ccc(F)cc3)n[nH]c2=O)cc1,-0.22% (inactive)
18,COc1cccc(NC(=O)COc2cccnc2[N+](=O)[O-])c1,-32.4% (inactive)
19,C=CC1=C(C(=O)O)N2C(=O)[C@@H](NC(=O)/C(=N/OCC(=O)O)c3csc(N)n3)[C@H]2SC1,121% (active)
20,CCN1CCCC1CNC(=O)Cn1cnc2ccc(S(=O)(=O)N3CCC(C)CC3)cc2c1=O (stereo unspecified),-2.59% (inactive)
21,COc1ccc(-c2oc3ncn(Cc4ccco4)c(=N)c3c2-c2ccc(OC)cc2)cc1,-9.5% (inactive)
22,O=C(CSc1nc2ccccc2c(=O)[nH]1)Nc1nc(-c2ccc(Br)cc2)cs1,94.3% (active)

row,Compound,inhibition
1,Cc1cc(OCCCC(=O)Nc2cc(S(=O)(=O)N3CCOCC3)ccc2N2CCOCC2)ccc1Cl,-3.23% (inactive)
2,CC1CCN(C(=O)COC(=O)c2cc(=O)[nH]c3ccccc23)CC1,-34.7% (inactive)
3,CC(=O)O[C@H]1CC[C@@]2(C)[C@@H](CC[C@@H]3[C@@H]2CC[C@]2(C)[C@@H](C(C)(C)O)C[C@@H]32)C1,1.55% (inactive)
4,COc1cc(OC)c(OC)cc1/C=N/Nc1ncnc2c1[nH]c1ccc(C)cc12,60.7% (active)
5,O=C(Cc1ccsc1)N1CCN(S(=O)(=O)c2cc(C(F)(F)F)cc(C(F)(F)F)c2)CC1,32.3% (inactive)
6,CCCC(C(=O)n1nc(C)cc1C)C(NS(=O)(=O)c1ccc(C)cc1)c1ccccc1 (stereo unspecified),-1.84% (inactive)
7,CCC1(C)COC(c2ccc(OC)c(OC)c2)OC1 (stereo unspecified),0.985% (inactive)
8,O=C(COc1coc(CN2CCN(c3ccccc3)CC2)cc1=O)N1CCc2ccccc21,-4.23% (inactive)
9,CCCc1nc(-c2cc3cc(C)ccc3[nH]c2=O)no1,-3.17% (inactive)
10,C=CCCC(=O)Nc1nc(C)c(-c2csc(Nc3ccc(Cl)cc3)n2)s1,1.48% (inactive)
11,CC(=O)Nc1ccc(S(=O)(=O)N2CCC(C(=O)N[C@@H](Cc3ccccc3)C(=O)O)CC2)cc1,0.0701% (inactive)
12,CCCCn1c(N)c(N(CC(C)C)C(=O)C2CSC3(C)CCC(=O)N23)c(=O)[nH]c1=O (stereo unspecified),2.07% (inactive)
13,CN(CC(=O)NC1CCN(Cc2ccccc2)CC1)S(=O)(=O)c1ccc(Cl)s1,0.847% (inactive)
14,OC(COc1ccccc1)CN1CCN(c2cccc(Cl)c2)CC1 (stereo unspecified),49.6% (active)
15,CCCc1noc2c1/C(=N\O)CCC2,1.7% (inactive)
16,C=C(C)C(=O)Nc1cccc(C2=NOC3(C2)C[C@H](C(N)=O)N(C(=O)C(c2ccccc2)c2ccccc2)C3)c1 (stereo partly specified),61.6% (active)
17,O=C(Cn1cnc2ccccc21)N/N=C/c1ccco1,-6.39% (inactive)
18,C[C@H]([C@@H](O)[C@@H](O)[C@@H](C)C(C)(C)C)[C@H]1CC[C@H]2C3CC[C@H]4C[C@H](OS(=O)(=O)O)[C@@H](OS(=O)(=O)O)C[C@]4(C)[C@H]3CC[C@]12C (stereo partly specified),57.1% (active)
19,Cn1c2ccccc2c(=O)c2c(=O)n(Cc3ccco3)c(COc3ccccc3)nc21,42.3% (active)
20,CCOc1ccc(NC(=O)c2ccc(NC(=O)COC(=O)c3ccc(NC(=O)CC#N)cc3)cc2)cc1,58.6% (active)
21,C/C=C\C=C\C(=O)N1CC2(CC(c3cccc(NC(=O)/C(C)=C\C)c3)=NO2)C[C@H]1C(N)=O (stereo partly specified),-1.81% (inactive)
22,COc1cc(CCN=Cc2ccccc2O)c([N+](=O)[O-])cc1OC,-13% (inactive)

row,Compound,inhibition
1,COc1ccc2c(CC(=O)Nc3nnc(C4CC4)s3)coc2c1,-1.1% (inactive)
2,COc1nc(Oc2ccc(=O)n(C)n2)nc(N(C)C)n1,-2.1% (inactive)
3,O=C(CCC1CCCN(C(=O)c2ccc(F)c(F)c2)C1)N1CCN(c2ccccn2)CC1 (stereo unspecified),2.38% (inactive)
4,O=C(Cn1cc2c(n1)CCCCC2)NCCN1CCOCC1,-0.24% (inactive)
5,O=C(COc1ccc([N+](=O)[O-])cc1Cl)Nc1ccc2[nH]c(=O)[nH]c2c1,-14.3% (inactive)
6,O=C(CCl)N(Cc1cccc([N+](=O)[O-])c1)c1cccc(Cl)c1,-8.32% (inactive)
7,Cc1cc2cc3n(c2nn1)N=C(Cl)CC3,-9.97% (inactive)
8,O=C(COC(=O)c1cc(=O)[nH]c2ccccc12)Nc1nc(-c2cccc(Br)c2)cs1,2.92% (inactive)
9,O=C1NC[C@H](CCCCN2CCN(CCc3ccccc3)C(=O)C2=O)N(CC2CCCCC2)C1=O,0.562% (inactive)
10,CCN(c1ccccc1)S(=O)(=O)c1cccc(C(=O)NCc2ccccc2CN2CCOCC2)c1,-2.56% (inactive)
11,CC1(C)CC(=O)C=C(c2ccc(COC(=O)c3cc(F)cc(F)c3)cc2)C1=O,-22.7% (inactive)
12,CCC(C(=O)N1CCOCC1)n1c(C(=O)OC)cc2occc21 (stereo unspecified),0.0718% (inactive)
13,Cc1cccc(-[n+]2c(-c3cccc(Br)c3)[nH]c3nc4ccccc4nc32)c1,1.4% (inactive)
14,O=C(Nc1ccc(N2CCN(C(=O)c3cccs3)CC2)cc1)c1cccnc1Cl,-1.91% (inactive)
15,Cc1nnc(SCC(=O)Nc2ccc(S(=O)(=O)Nc3ccc(Cl)nn3)cc2)s1,25.2% (inactive)
16,O=C(c1cccs1)N1CCC(c2nc3ccccc3s2)CC1,-0.383% (inactive)
17,O=C1C2C3C=CC(C4CC34)C2C(=O)N1c1nccs1 (stereo unspecified),0.623% (inactive)
18,Nc1nc(Sc2ncccc2[N+](=O)[O-])n[nH]1,-26.7% (inactive)
19,CCCc1cc(=S)n2c([nH]c3ccccc32)c1C#N,45.4% (active)
20,CC(C)C(C(=O)NCc1ccco1)N(CC1CCCO1)C(=O)CNS(=O)(=O)c1ccc(F)cc1 (stereo unspecified),4.85% (inactive)
21,O=C(O)C(c1ccccc1)N1C(=O)/C(=C\c2ccc(-c3cccc(Cl)c3)o2)SC1=S (stereo unspecified),75.9% (active)
22,Cc1nnc(NC(=O)CSc2nc(C3CCCCC3)nc3ccccc23)s1,-2.49% (inactive)

row,Compound,inhibition
1,CCOc1ccc(-c2nc(N)ncc2-c2ccccc2OC)c(O)c1,39.4% (active)
2,C=CCNC(=S)NNc1ncnc2sc3c(c12)CC(C)(C)OC3,-4.03% (inactive)
3,Cn1c(=O)c2cc(S(=O)(=O)NCCC(=O)Nc3ccc(F)cc3F)ccc2n(C)c1=O,-1.62% (inactive)
4,CCOc1ccc2[nH]c(=S)sc2c1,6.23% (inactive)
5,OCCC1CN(Cc2cnc(-c3ccccc3)s2)CCN1CCc1ccccc1 (stereo unspecified),-2.45% (inactive)
6,CCCCCCCCn1c2c(c(=N)c3c1CCC3)CCCC2,-1.62% (inactive)
7,O=S1(=O)CCO[C@H]2Cc3ccccc3[C@H]2N1Cc1ccccc1,-0.696% (inactive)
8,Cn1c(SCC(=O)Nc2ccc(N3CCOCC3)cc2)nnc1C(F)(F)F,3.07% (inactive)
9,CCOc1cccc2c1OC1(CCCCC1)N1N=C(c3cccnc3)CC21 (stereo unspecified),-1.86% (inactive)
10,CCN(CC)CCCNC(=O)c1cn(C)c2ccc(S(=O)(=O)N(C)C3CCCCC3)cc2c1=O,5.63% (inactive)
11,COc1ccc(NC(=O)CCC(=O)Nc2nnc(C3CCCCC3)s2)cc1,44% (active)
12,COc1nc(N(C)C)nc(N2CC(=O)N(CCNS(=O)(=O)c3ccc(C)cc3)C2=N)n1,44% (active)
13,CCOC(=O)Cn1nnnc1C,4.96% (inactive)
14,Cc1ccc2[nH]c3c(=O)n(Cc4ccccn4)cnc3c2c1,2.63% (inactive)
15,Clc1ccc(C2=CSC3=Nc4cccc5cccc(c45)N23)cc1,55.4% (active)
16,Cc1ccc(SC(CC(=O)c2ccc(C(C)(C)C)cc2)C(=O)O)cc1 (stereo unspecified),1.42% (inactive)
17,Cc1ccccc1S(=O)(=O)Cc1ccc(C(=O)NCCN2CCCCC2C)o1 (stereo unspecified),-2.78% (inactive)
18,O=C(CCN1C(=O)c2ccncc2C1=O)Nc1ccc2c(c1)OCCO2,-14.5% (inactive)
19,CCOc1ccc(N(CC(=O)NCC2CCCO2)S(=O)(=O)c2ccc(C)cc2)cc1 (stereo unspecified),6.75% (inactive)
20,COc1ccc(OCCCC(=O)Nc2nnc(C3CCCO3)s2)cc1 (stereo unspecified),0.167% (inactive)
